SMILES strings stand for the structures. This is part of a sample that, as a whole, favours compounds with a hit. Of some 79,000 tested, about 15% had one in any assay. Active and inactive are the calls of the source. Cut-off read from the data, not from the text of the source: active = growth inhibition above about 70%; inactive = the rest.

The experiment is described as follows: NCI Yeast Anticancer Drug Screen. Data for the rad50 strain (AID 155).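 Note: 0% = growth of vehicle-only cultures of the same strain.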 The following applies: S. cerevisiae rad50 strain growth inhibition; at 50.0 µM; stronger effect = higher value. Put shortly: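 Vehicle-treated cultures provide the reference for the growth inhibition reported for compound-exposed, repair-deficient yeast.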
Turning to `CC(=O)CCCCCCCCCCCCCC(C)=O`, the growth inhibition was -18.1% (inactive). Regarding `CC(C)CCC(=O)C(C)C`, the growth inhibition was 19.7% (inactive). `CCC(=O)OCCCCCCOC(=O)CC`: the growth inhibition is 18.3% (inactive).

Regarding `CCC(=O)Cc1ccc(OC)c(OC)c1`, the growth inhibition is -0.3% (inactive). As for `NC(=O)NC(=O)NCc1ccccc1`, the figure is -1.35% (inactive).

Consider `CC(O)CN1CNC(=S)NC1` (centres undefined), for which the growth inhibition was -3.8% (inactive). Turning to `COC(=O)C1(C2(C(=O)OC)NC(C)=C(c3ccccc3)C(=O)O2)NC(C)=C(c2ccccc2)C(=O)O1` (centres undefined), the growth inhibition is 15.2% (inactive). For the compound `c1ccc2c3c(ccc2c1)OCCOCCOc1ccc2ccccc2c1-3`, the growth inhibition was 76.7% (active). As to `CN(c1ncc(Cc2cnc(N(C)C3CCN(Cc4ccccc4)CC3)nc2)cn1)C1CCN(Cc2ccccc2)CC1`, the growth inhibition is -0.75% (inactive). As for `O=c1[nH]c(Nc2ccc(F)c(Cl)c2)nc2nc[nH]c12`, the figure is 4.4% (inactive); as for `Cc1cc(O)cc(C)c1Cl`, 17.2% (inactive); as for `O=C(O)C(Cc1c[nH]c2ccccc12)N1C(=O)c2ccccc2C1=O` (centres undefined), 18.5% (inactive). `Cn1c(O)c(C=Nc2ccccc2Cl)c(=O)n(C)c1=O`: the growth inhibition was -11.1% (inactive). As to `Cc1cccc(-c2nc(N)nc(N)n2)c1`, the growth inhibition was 11.8% (inactive). The result for `CCCCN(CCCC)CC(CC)N(CCCC)CCCC` (centres undefined) reads -8.4% (inactive); that for `CCOC(=O)CCCN1CCC=C(C#N)C1`, 13% (inactive). `CC1=CN(c2ccccc2)S2=C1c1sc3c(c1N2c1ccc(Br)cc1)CCCC3` (centres undefined): the growth inhibition was 0.9% (inactive). As for `CC(=O)c1ccc(O)c(CN(C2CCCCC2)C2CCCCC2)c1O`, the figure is -2.9% (inactive); as for `O=C(CC(=O)Nc1ccccc1)NNC(Sc1ccccc1)c1cc(N=Nc2ccc(Br)cc2)ccc1O` (centres undefined), 4.6% (inactive).

The values are drawn from PubChem BioAssay (NCI).
